Source: PubChem
Rows were chosen to be rich in hits. Some 10% of all compounds tested hit in one or more screens of this group.
Lmaj promast = Leishmania major promastigote growth inhibition, primary screen; inhibition, % at 10 µM; 200,000 compounds, 9% hits; Leishmania major promastigotes, resazurin fluorescence viability; AID 1063, 2008; in the data active means inhibition above about 50%;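 further: promastigotes grown with compound for 44 hours at 28 °C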
INS promoter inh = inhibitors of insulin promoter-driven GFP, primary screen, imaging, TRM-6 cells (human fetal islet line), eGFP reporter, cell count; reporter expression induced with tamoxifen; inhibition, % at 2 µM; 130,000 compounds, 0.9% hits; AID 1273, 2008;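 active means inhibition above the mean plus 3 SD, with well images judged a real hit on visual review, cut at about 60% in these data, passing the limit was not always enough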
ROMK mod = ROMK potassium channel modulators, primary screen, cell-based, thallium flux, MLSMR library. ATP-sensitive inward rectifier potassium channel 1 (Homo sapiens), P48048. Tet-inducible ROMK, thallium flux fluorescence; actives lie on both sides. B-score at 10 µM. 130,000 compounds, 2% hits. AID 1918, 2009;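 active means signal ratio slope over the read window, or its plate-corrected B-score, at least 3 SD from the plate mean, either direction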;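 further: B-score of the F/F0 ratio slope over 7 to 12 s after thallium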
HCT116 PTEN-null = growth suppression of PTEN-null HCT116, primary screen, cell-based, CellTiter-Glo; HCT116 PTEN-null viability, 60 h; stronger effect = lower value; viability, % at 10 µM; 140,000 compounds, 1.2% hits;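 active means viability at or below a set limit, 4 SD under the median of all tested compounds, cut at about 3.7% in these data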;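 further: PTEN knockout HCT116 line with beta catenin targeted HCT116 as companion control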
p97 ATPase inh = inhibitors of human p97 ATPase, primary screen, biochemical. Transitional endoplasmic reticulum ATPase (Homo sapiens), P55072. recombinant p97 ATPase, Kinase-Glo ATP luminescence, 3 h. inhibition, % at 8 µM. 220,000 compounds, 0.42% hits; in the data active means inhibition above about 15%;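 further: 0% = DMSO vehicle and 100% = wells lacking enzyme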
Target sequence (P55072 whole entry, looked up): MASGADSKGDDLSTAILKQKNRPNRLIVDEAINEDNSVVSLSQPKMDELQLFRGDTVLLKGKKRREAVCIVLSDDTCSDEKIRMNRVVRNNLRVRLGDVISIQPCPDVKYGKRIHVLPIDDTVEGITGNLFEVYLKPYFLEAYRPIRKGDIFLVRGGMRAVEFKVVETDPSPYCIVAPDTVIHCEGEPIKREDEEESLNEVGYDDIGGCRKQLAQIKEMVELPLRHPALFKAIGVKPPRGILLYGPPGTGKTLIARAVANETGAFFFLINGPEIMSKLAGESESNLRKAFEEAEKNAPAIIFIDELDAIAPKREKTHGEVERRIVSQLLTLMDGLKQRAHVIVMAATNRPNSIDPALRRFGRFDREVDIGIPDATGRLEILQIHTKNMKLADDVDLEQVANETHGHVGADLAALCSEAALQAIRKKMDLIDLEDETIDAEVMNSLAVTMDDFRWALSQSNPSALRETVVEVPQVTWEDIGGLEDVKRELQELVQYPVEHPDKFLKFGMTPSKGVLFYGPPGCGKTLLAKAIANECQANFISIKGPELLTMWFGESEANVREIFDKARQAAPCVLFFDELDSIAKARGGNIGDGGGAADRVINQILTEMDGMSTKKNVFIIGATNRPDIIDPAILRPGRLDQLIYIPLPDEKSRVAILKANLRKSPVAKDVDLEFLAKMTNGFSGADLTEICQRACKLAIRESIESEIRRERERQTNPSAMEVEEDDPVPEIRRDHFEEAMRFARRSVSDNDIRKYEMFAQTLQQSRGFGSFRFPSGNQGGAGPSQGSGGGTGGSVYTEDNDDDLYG
bCat KO growth = primary screen for growth suppressors in beta-catenin knockout HCT116 cells (colon tumor, human). HCT116 beta-catenin knockout viability, CellTiter-Glo, 60 h; stronger effect = lower value. viability, % at 10 µM. 140,000 compounds, 1.5% hits. AID 818, 2007;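 active means viability at or under a set limit, the compound median less 4 SD, cut at about 6% in these data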;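 further: 0% = Hyamine 1622 control at 20 µM and 100% = untreated cell control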
* = called active by the depositor; · = not tested or not shown.

SMILES	Lmaj promast	INS promoter inh	ROMK mod	HCT116 PTEN-null	p97 ATPase inh	bCat KO growth
CC(=O)c1nnn(-c2c(F)cccc2F)c1C	·	·	·	·	0	·
COc1ccc([N+](=O)[O-])cc1N(CC(=O)NCCCOC(C)C)S(C)(=O)=O	0	36	0.71	·	2	·
CC(=O)n1cc([C@@H]2C=C(C(=O)N3CCN(Cc4ccccc4)CC3)O[C@H](OCc3ccc(CO)cc3)C2)c2ccccc21	97*	·	·	·	5	·
CC(C)OC(=O)/C(=C\c1cccc2ccccc12)NC(=O)c1ccccc1	91*	-20	·	92	1	92
Cc1ccc(-c2nc(NC(=O)c3nn(C)cc3[N+](=O)[O-])sc2C)cc1	1	-196	-0.68	1.4*	3	1.4*
C/C(=N\NC(=O)C1CCCN(S(=O)(=O)c2ccccc2)C1)c1ccncc1 (centres undefined)	0	30	·	93	0	89
Cc1ccc(C)c(CN2C(=O)C3(OCCCO3)c3ccccc32)c1	58*	·	·	78	-7	95
CCOc1ncccc1C(=O)OCC(=O)c1cc(OC)c(OC)c(OC)c1	·	·	·	·	3	·
COCc1n[nH]c(=S)n1-c1ccccc1	4	16	-0.037	84	4	91
Cc1cc(NCCCn2ccnc2)n2ncc(-c3ccc(Cl)cc3)c2n1	100*	50	·	5	-6	8
CC1(C)C(C=C(Cl)Cl)C1C(=O)Nc1ccc([N+](=O)[O-])cc1 (centres undefined)	88*	12	-0.26	2.4*	1	3.9*
COc1ccc(-c2cnc(SCC(=O)Nc3cc(C)on3)n2Cc2ccco2)cc1	2	-48	·	102	-4	95
CC(=O)N1CCN(CC(=O)Nc2ccccc2Sc2ccccc2)CC1	48	-55	0.066	92	-6	94
CCOC(=O)C1=C(C)N(CCCCCC(=O)O)C(=O)NC1c1ccccc1OC(=O)c1cccs1 (centres undefined)	-5	5	0	89	4	88
COC(=O)c1c(NC(=O)C2CC(=O)NN2Cc2ccccc2)sc(C)c1C (centres undefined)	100*	-30	·	94	-2	88
O=C(Nc1ccc(OC(F)(F)F)cc1)Nc1cccnc1	·	·	·	·	2	·
O=C(O)c1ccc(-c2nnn(Cc3cccc(C(F)(F)F)c3)n2)cc1	·	·	·	·	4	·
C=CCn1c(COc2cc(C)ccc2C(C)C)nnc1SCC(=O)c1c(N)n(C)c(=O)n(C)c1=O	0	15	0.8	66	3	66
CCOC(=O)Cn1cc(C#N)c2ccccc21	-7	·	0.0069	·	3	·
Clc1cccc(Cl)c1CSc1nnc([C@@H]2CCCN2)o1	·	·	·	·	2	·
Cc1cc(C)c2sc(NNC(=O)c3ccc(S(=O)(=O)N4CCc5ccccc5C4)cc3)nc2c1	99*	50	0.88	7	-1	7
Cc1c(-c2ccc(Br)cc2)[n+](=O)c2c(n1[O-])CCCC2	-4	·	0.08	·	2	·
CCOc1ccccc1CN1CCN(S(C)(=O)=O)CC1	82*	0	·	95	6	92
CC(C)(C)N1CC(COc2ccccc2)OC1=O (centres undefined)	-2	-11	·	92	0	88
COc1ccc(C(=O)NCCCc2nc3ccccc3n2Cc2ccccc2C)cc1OC	77*	-24	-2.2	80	3	92
SMILES	Lmaj promast	INS promoter inh	ROMK mod	HCT116 PTEN-null	p97 ATPase inh	bCat KO growth
COc1ccc(CN2CCN(c3cccc(C)c3C)CC2)cc1OC	81*	·	0.24	55	-8	56
Cc1nn(CC(=O)OCC(=O)Nc2ccccc2[N+](=O)[O-])c(C)c1[N+](=O)[O-]	65*	-4	·	94	-7	97
COc1ccc(CCNC(=O)C2CCC(CNS(=O)(=O)c3ccccc3)CC2)cc1OC (centres undefined)	2	33	0.81	·	0	·
COCCCn1c(SCC(=O)Nc2ccc(C(=O)OC)cc2)nc2ccccc2c1=O	89*	·	·	92	5	87
COc1ccc(S(=O)(=O)Nc2ccc3c(c2)OCO3)cc1C	-1	86*	·	86	-4	80
O=C(c1ccccc1)N(Cc1ccc2c(c1)OCO2)Cc1nc2ccccc2c(=O)[nH]1	3	·	3.2*	96	5	107
CCOc1ccc(CN2CCN(CC(O)Cn3c4ccccc4c4ccccc43)CC2)cc1 (centres undefined)	96*	-122	-1.6	1.6*	-7	1.5*
CCOC(=O)/C(C#N)=C/c1cc2ccccc2nc1N1CCCCC1	88*	·	-0.058	·	0	·
CCCCCCCC(=O)N/N=C/c1ccc([N+](=O)[O-])o1	91*	·	0.05	91	4	88
Cc1cc(SCC(=O)OCC(=O)NC(C)c2ccccc2)c(C)cc1Br (centres undefined)	51*	24	-0.0048	90	-1	93
C(=N\Nc1ccccc1)/c1nc2ccccc2s1	·	·	·	·	5	·
COc1ccc(CCNc2nc(=S)[nH]c3cc(OC)c(OC)cc23)cc1OC	10	-60	0.43	·	-2	·
Cc1ncc(CO)c(/C=N/NC(=O)c2cc3c(s2)CCCC3)c1O	98*	·	-1.3	·	2	·
CCc1ccc(N(CC(=O)Nc2nc3ccc(C)cc3s2)S(=O)(=O)c2c(C)noc2C)cc1	52*	·	·	23	-1	28
CCC(=O)N1CCN(c2ccc(NC(=O)c3ccccc3)cc2)CC1	1	·	0.56	·	4	·
Cc1ccc(C(=O)c2coc3c2C(=O)C(=O)c2ccccc2-3)cc1	100*	52	-0.34	1.4*	2	1.8*
COC(=O)c1ccc(CN2CCN(CCc3ccccc3)C(CCO)C2)cc1 (centres undefined)	91*	·	-1.2	·	1	·
O=C(CN1C(=O)CC(c2ccco2)Sc2ccccc21)NC1CCCCC1 (centres undefined)	-6	·	·	·	-1	·
O=C(Nc1ccc2c(c1)OCO2)C1CCN(S(=O)(=O)Cc2ccccc2)CC1	-4	·	·	96	-2	100
CCc1nccn1S(=O)(=O)c1ccc(Br)cc1Br	89*	·	0.11	95	5	106
Cc1ccc(C)c(-c2[nH]ncc2CN2CCCC(CO)(Cc3ccccc3C)C2)c1 (centres undefined)	73*	·	·	·	0	·
COc1ccccc1NC(=O)Nc1ccccc1N1CCOCC1	·	·	-1.4	·	5	·
Cc1ccc2c(c1)N(C(=O)CSc1nncn1C)C(C)(C)c1ssc(=S)c1-2	8	-18	·	82	-2	71
COc1cc(OC)c(NC(=O)c2ccoc2C)cc1Cl	11	71*	·	87	0	86
O=C(c1ccc(Cl)cc1)C1CCCN(Cc2cccn2-c2cccnc2)C1 (centres undefined)	87*	-29	·	·	-7	·
